pPAFAH inh – inhibitors of human plasma PAF acetylhydrolase (pPAFAH). recombinant pPAFAH, FP-rhodamine probe fluorescence polarization. inhibition, % at 3.39 µM. 330,000 compounds, 1.5% hits. AID 463082;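 active means inhibition above the mean inhibition across the screen plus 3 SD, cut at about 25% in these data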;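 further: inhibitors block binding of the rhodamine activity-based probe so polarization drops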
Target sequence (Q13093 whole entry, looked up): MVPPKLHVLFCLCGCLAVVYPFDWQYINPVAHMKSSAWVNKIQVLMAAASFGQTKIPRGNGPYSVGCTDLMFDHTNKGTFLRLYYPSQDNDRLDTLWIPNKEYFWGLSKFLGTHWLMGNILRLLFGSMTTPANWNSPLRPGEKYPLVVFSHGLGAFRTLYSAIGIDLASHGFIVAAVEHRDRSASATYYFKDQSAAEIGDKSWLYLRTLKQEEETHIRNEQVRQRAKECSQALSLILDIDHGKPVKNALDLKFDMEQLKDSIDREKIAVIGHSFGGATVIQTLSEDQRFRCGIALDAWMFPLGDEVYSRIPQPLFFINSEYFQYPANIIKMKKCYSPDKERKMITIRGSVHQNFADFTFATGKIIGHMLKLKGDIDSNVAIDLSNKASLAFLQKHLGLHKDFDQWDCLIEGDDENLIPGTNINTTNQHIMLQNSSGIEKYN
PAFAH1B2 inh – inhibitors of human PAFAH1B2; AID 492953; recombinant PAFAH1B2, FP-rhodamine activity probe, fluorescence polarization; inhibition, % at 3.39 µM; P68402; 340,000 compounds, 1.2% hits;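 active means inhibition above the mean of all tested compounds plus 3 SD, cut at about 24% in these data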
PAFAH1B3 inh – inhibitors of human PAFAH1B3. Q15102. recombinant PAFAH1B3, FP-rhodamine probe, fluorescence polarization. inhibition, % at 3.39 µM. 340,000 compounds, 0.28% hits. AID 492972;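 active means inhibition above the screen-wide average of all tested compounds plus 3 SD, cut at about 25% in these data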
Target sequence (Q15102 whole entry, looked up): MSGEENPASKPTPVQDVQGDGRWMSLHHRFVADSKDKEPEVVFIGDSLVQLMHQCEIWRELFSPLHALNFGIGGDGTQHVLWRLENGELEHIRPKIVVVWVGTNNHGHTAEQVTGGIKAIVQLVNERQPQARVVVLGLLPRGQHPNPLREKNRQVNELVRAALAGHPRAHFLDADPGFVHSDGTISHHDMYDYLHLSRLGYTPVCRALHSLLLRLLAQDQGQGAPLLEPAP
Fam108B counter – Fam108B inhibition, counter-screen for RBBP9 inhibitors; recombinant Fam108B, FP-Rh probe fluorescence polarization; inhibition, % at 9.51 µM; 300,000 compounds, 0.33% hits;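 active means inhibition above the screen mean inhibition plus 3 SD, computed separately per campaign, cut at about 18% in these data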;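 further: inhibitors lower polarization as less probe binds the enzyme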
PAFAH2 FP inh – PAFAH2 (human) inhibition; Q99487; recombinant PAFAH2, FP-rhodamine activity probe, fluorescence polarization; inhibition, % at 3.39 µM; 340,000 compounds, 0.99% hits; AID 492956;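 active means inhibition above the mean over all tested compounds plus 3 SD, cut at about 30% in these data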;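 further: inhibitors block probe labeling of enzyme so polarization drops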
PME-1 inh – blocks human protein phosphatase methylesterase 1; Q9Y570; recombinant PME-1, FP-Rh probe fluorescence polarization; inhibition, % at 5.9 µM; 320,000 compounds, 0.53% hits;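 active means inhibition above the campaign mean of all compounds plus 3 SD, cut at about 26% in these data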;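 further: competitive labeling of PME-1 active site by serine hydrolase directed probe; inhibitors block probe labeling so polarization falls and inhibition rises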
PAFAH1B3 confirm – PAFAH1B3 (human) inhibition, confirmed; shares compounds with PAFAH1B3 inh; recombinant PAFAH1B3, FP-Rh activity-based probe, fluorescence polarization; inhibition, % at 3.39 µM; 390 compounds, 30% hits; AID 493032;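 active means average inhibition over triplicate runs above the hit cutoff set in the earlier primary screen, cut at about 25% in these data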
Of the large screens only hits and unclear results are named; the others gave an inactive call (follow-up assays come after a bar, where shown). Sampled rows, rich in hits. Any-hit rate of the full collection: about 2.8%.

O=C1c2ccccc2C(=O)c2c1oc(C(F)(F)F)c2C(=O)c1ccccc1	PAFAH1B3 inh 40.4 | PAFAH1B3 confirm 26.8
O=C(Cn1ncc(Cl)c(Cl)c1=O)N1CCc2ccccc21	PAFAH1B3 inh 27.6 (no result: pPAFAH inh, Fam108B counter, PME-1 inh) | PAFAH1B3 confirm inactive
O=C(O)CCSc1nnc(SCC(=O)NC2CCS(=O)(=O)C2)s1 (configuration not stated)	none (no result: Fam108B counter, PME-1 inh)
O=c1[nH]c(Nc2ccc(F)cc2)cc2ccccc12	PAFAH1B3 inh 56 | PAFAH1B3 confirm inactive
CC(C)C1Nc2ccc(C(=O)O)cc2C2C=CCC21 (configuration not stated)	PAFAH1B3 inh 29.1 | PAFAH1B3 confirm inactive
O=C1C(Cl)=C(NCCCO)C(=O)c2ccccc21	none
CC(=O)C[C@@H](O)CC(=O)[C@@H]1OC(=O)CCCCCCc2ccccc21	none (no result: Fam108B counter, PME-1 inh)
COc1cc(C2Nc3cccc4cccc(c34)N2)cc(OC)c1O	PAFAH1B3 inh 35, Fam108B counter 41, PME-1 inh 48 | PAFAH1B3 confirm inactive
O=C(CNc1cccc2ccccc12)N/N=C/c1ccc(C(=O)O)cc1	none
COc1ccccc1NC1=NCC(=O)N1Cc1ccccc1	none
O=C1NC(=O)C(Cc2ccc(Cl)cc2)(c2ccccc2)N1 (configuration not stated)	none (no result: pPAFAH inh, Fam108B counter, PME-1 inh)
O=C(NNC(=O)c1ccc2ccccc2c1O)NC1CCCCC1	PAFAH1B3 inh 30 (no result: pPAFAH inh, Fam108B counter, PME-1 inh) | PAFAH1B3 confirm inactive
Cc1nn(Cc2ccccc2)c(C)c1C(=O)N1CCN(S(=O)(=O)/C=C/c2ccccc2)CC1	none (no result: Fam108B counter)
Cc1ccc(S(=O)(=O)N2CCCOC2CNC(=O)C(=O)NCc2ccncc2)cc1 (configuration not stated)	none
CN(NC(=O)c1ccccc1F)c1ccc([N+](=O)[O-])cn1	none
COc1cc2c(cc1OC)CN(C(=O)/C=C/c1cc(OC)c(OC)c(OC)c1)CC2	PAFAH1B3 inh 30 | PAFAH1B3 confirm inactive
Oc1ccccc1C=Nc1cccc2ccccc12	none
O=C(O)c1cc(NN=C2c3ccccc3-c3ccccc32)ccc1Cl	PAFAH1B3 inh 48, PME-1 inh 35 | PAFAH1B3 confirm 37
O=C(Oc1ccc2ccccc2c1)C1CCC1	none (no result: pPAFAH inh, Fam108B counter, PME-1 inh)
CCCN(CC(=O)Nc1ccccc1OC)C(=O)c1ccc2c(c1)NC(=O)C(C)S2 (configuration not stated)	none (no result: Fam108B counter)
NC(N)=N/N=C(\N=Nc1ccccc1)c1ccc(Cl)cc1	none (no result: pPAFAH inh, Fam108B counter, PME-1 inh)
CCc1cccc2c(N=O)c(O)[nH]c12	PAFAH1B3 inh 28 | PAFAH1B3 confirm inactive
CCn1c(=O)c2cc(C(=O)NCCOC)sc2c2ccccc21	none
O=[N+]([O-])c1ccc(O)c(-c2nn[nH]n2)c1	PAFAH1B3 inh 28 | PAFAH1B3 confirm 26
Cc1ccc(S(=O)(=O)/N=C2\C(=O)c3ccccc3C([O-])=C2n2cc[n+](CCC(C)C)c2)cc1	PAFAH1B3 inh 26 | PAFAH1B3 confirm inactive
CC(C)(C)OC(=O)NCCCCCNC(=O)c1[nH]cnc1C(=O)Nc1ccon1	none (no result: Fam108B counter)
O=C(COc1ccc(Cl)cc1)OCC(=O)c1ccc[nH]1	none (no result: Fam108B counter)
Cc1cc(Cl)ccc1OCCCC(=O)Nc1cc(S(=O)(=O)N2CCOCC2)ccc1N1CCOCC1	none (no result: pPAFAH inh, Fam108B counter, PME-1 inh)
CC(=O)c1c(C)oc2c1C(=O)c1ccccc1C2=O	PAFAH1B3 inh 27.6 | PAFAH1B3 confirm inactive
CN1CCN(c2nc3c(c(=O)n(C)c(=O)n3C)n2CC(=O)C23CC4CC(CC(C4)C2)C3)CC1	none
Cn1c(=O)c2cc(NCc3ccccc3)nnc2n(C)c1=O	PAFAH1B3 inh 66.0, PME-1 inh 29.2 | PAFAH1B3 confirm inactive
Cc1cccc(NC(=O)NNC(=O)c2ccc3ccccc3c2O)c1	PAFAH1B3 inh 43 (no result: pPAFAH inh, Fam108B counter, PME-1 inh) | PAFAH1B3 confirm 82
CC(=O)Nc1ccc(S(=O)(=O)/N=C2\C(=O)c3ccccc3C([O-])=C2n2cc[n+](-c3ccccn3)c2)cc1	PAFAH1B3 inh 38 | PAFAH1B3 confirm inactive
O=C1c2cccc3c([N+](=O)[O-])ccc(c23)C(=O)N1c1ccccn1	PAFAH1B3 inh 29 | PAFAH1B3 confirm 39
CC(=C1C(=O)c2ccccc2C1=O)N1CCc2ccccc2C1	PAFAH1B3 inh 27.0 | PAFAH1B3 confirm inactive
C=CCn1c(O)c(N=Nc2ccccc2O)c2ccccc21	PAFAH1B3 inh 26, PME-1 inh 34 (no result: Fam108B counter) | PAFAH1B3 confirm inactive
CC(=O)Nc1cccc(NC(=O)COC(=O)C2CC3CCCC(C2)C3=O)c1 (configuration not stated)	none
O=C(Nc1ccccc1)C1CCOC1=O (configuration not stated)	none (no result: PAFAH1B2 inh, PAFAH1B3 inh, PAFAH2 FP inh)
Cc1ccnc(-n2c(C)cc(/C=N/NC(=O)COc3cccc4cccnc34)c2C)c1	none
COc1ccc(N(/N=C2\Sc3ccccc3C2=O)C(C)=O)cc1	PAFAH1B3 inh 54 (no result: pPAFAH inh, Fam108B counter, PME-1 inh) | PAFAH1B3 confirm 60
Cc1ccc(C(=O)NCc2ccccn2)cc1S(=O)(=O)N1CCOCC1	none (no result: Fam108B counter)
C/C(=N/Nc1ccc(C(=O)O)cc1)c1ccc2c(c1)Nc1ccccc1S2	PAFAH1B3 inh 26 (no result: pPAFAH inh, Fam108B counter, PME-1 inh) | PAFAH1B3 confirm inactive
CCCCNC(=O)c1onc(CSc2cc(C)cc(C)c2)c1C(=O)NCCCC	none
COc1ccccc1N(/N=C1\Sc2ccccc2C1=O)C(C)=O	PAFAH1B3 inh 51 | PAFAH1B3 confirm 54
COc1ccc(CNC(=O)c2c(C)oc3c2C(=O)c2ccccc2C3=O)cc1	PAFAH1B3 inh 37.0 | PAFAH1B3 confirm inactive
COCCn1cnnc1SCC(=O)Nc1sccc1C(N)=O	none
COc1ccc(/C=N/NC(=O)c2cc(O)c(O)c(O)c2)cc1Cn1cc([N+](=O)[O-])cn1	PAFAH1B3 inh 39 (no result: pPAFAH inh, Fam108B counter, PME-1 inh) | PAFAH1B3 confirm inactive
Cc1ccc(N2C(=O)/C(=C\c3ccco3)SC2=S)cc1	none
CCN(C(=O)CSc1nc2scc(-c3ccccc3)c2c(=O)n1N)C1CCS(=O)(=O)C1 (configuration not stated)	none (no result: pPAFAH inh, Fam108B counter, PME-1 inh)
C=CCn1c(C(C)NC(=O)COC)nc2ccccc21 (configuration not stated)	none
COc1cc(NCCCCCCN)c2ncccc2c1OC	PAFAH1B3 inh 57 (no result: pPAFAH inh, Fam108B counter, PME-1 inh) | PAFAH1B3 confirm inactive
COc1cccc(CCN2C(=O)C(=O)N([C@@H](CNCc3ccccc3)Cc3ccccc3F)C[C@@H]2C(C)(C)C)c1	none (no result: PAFAH1B2 inh, PAFAH1B3 inh, PAFAH2 FP inh)
N/C(=N\OC(=O)CCCc1ccccc1)c1ccccc1	none
C[C@H](CO)N1C[C@H](C)[C@H](CN(C)C)Oc2ccc(NS(=O)(=O)c3ccc(F)cc3)cc2CC1=O	none (no result: Fam108B counter, PME-1 inh)
Cc1ccccc1NC(=O)CSc1nc(O)cc(=O)n1C	none
Cc1ccccc1Nc1nnc(SCC(=O)NCC2CCCO2)s1 (configuration not stated)	none (no result: Fam108B counter, PME-1 inh)
O=C(CCCN1C(=O)/C(=C/c2ccccc2Cl)SC1=S)NNC(=O)c1cccnc1	none
CN(O)/C=c1/ccc2c(n1)C(=O)C=CC=2	PAFAH1B3 inh 35.0 | PAFAH1B3 confirm 44.9
Cc1[nH]c2ccccc2c1CCNC(=O)c1ccc2c(c1[N+](=O)[O-])C(=O)c1ccccc1C2=O	PAFAH1B3 inh 44, PME-1 inh 30 | PAFAH1B3 confirm 67

Bioassay records from PubChem BioAssay.
